ATXN2 expr inh – reduces ATXN2 reporter expression in HEK-293 cells. HEK-293 ATXN2-luciferase reporter, luminescence, 24 h. Potency, µM (doses to about 57 µM), inactives show top-dose activity change, negative = inhibition, most hits filed as inhibitors. actives 0.72% (n = 360,000). AID 1745845; also: potency is read from the fitted curve at half-maximal effect; % is scaled to controls: 0 for no effect and ±100 for the full control effect; nearly all actives have a fitted effect of over 55% in size
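ATXN2-luciferase reporter cells (luciferase flanked by upstream and downstream ATXN2 gene portions) were treated 24 h at 37 °C with compounds at up to 57 uM. SteadyGlo luminescence gave expression; GF-AFC fluorescence gave viability.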
ATXN viability – cell viability loss in ATXN counter-screen | actives 0.49% (n = 400,000) | S2 cells (HEK-293 line with an ATXN2-luciferase reporter) viability, CellTiter-Fluor protease fluorescence, 24 h | Potency, µM (top dose mostly 56.7 µM), hits mostly cytotoxic | AID 651635; also: potency is read from the fitted curve at half-maximal effect; nearly all actives have a fitted effect of over 40% in size
HepG2 tox – kills HepG2 cells in TGF-b inhibitor counter-screen; Potency, µM (highest dose often 46.1 µM), without a hit: at the top dose activity change, negative = cytotoxicity, hits mostly cytotoxic; HepG2 CAGA-GFP viability, ATP luminescence, 18 h; actives 0.76% (n = 410,000); also: potency is read from the fitted curve at half-maximal effect
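HepG2 CAGA-GFP cells (1000/well, DMEM with 1% FBS) received compound, then TGF-beta at 500 pg/mL final, and were incubated 18 hours at 37 degrees C. Viability was read by CellTiter-Glo luminescence. Media-only wells were set as complete cell-killing and DMSO as no toxicity.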
TGFb SMAD3 inh – inhibitors of TGF-b signaling. Potency, µM (series often up to 46.1 µM), without a hit: top-dose activity, negative = inhibition, most hits filed as inhibitors. AID 588855. actives 1.2% (n = 410,000). HepG2 CAGA-GFP TGF-b/SMAD3 reporter, GFP fluorescence, 18 h; TGF-beta stimulated, 500 pg/mL final; also: potency is read from the fitted curve at half-maximal effect; % is scaled to controls: 0 for no effect and ±100 for the full control effect; nearly all actives have a fitted effect of over 65% in size
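Inhibition of TGF-beta-driven CAGA-GFP reporter expression in HEPG2 cells is measured by cellular GFP fluorescence after 18 h stimulation with 500 pg/mL recombinant TGF-beta in 1% FBS medium at 37 degrees C.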
IL1B secr inh – blocks inflammasome-driven IL-1 beta release; THP-1 LPS/ATP IL-1B secretion, AlphaLISA, 16 h; hits give low values; activity change, % at 57.5 µM; actives 4.7% (n = 360,000); AID 743279; in the data active = activity change below about -50%; inconclusive = mostly about -30% to -49%; also: % is scaled to controls: 0 for no effect and ±100 for the full control effect
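THP-1 cells pretreated 1 hr with compounds (up to 57.5 uM final), then stimulated with LPS (250 ng/mL final) plus ATP (1.25 mM final); secreted IL-1B measured by AlphaLISA after 16 hr, decreased signal indicating inhibition.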
* hit, by the source's call; i = inactive; ? = inconclusive; / = no result shown; ! = not active in a repeat. The list is not random: actives were taken first. Their share in the collection is about 5.7%. Unless noted, calls follow the shape of the dose curve; as a rule, active = well fitted curve in the direction sought with a large enough effect; inconclusive = small, poorly fitted or top-dose-only effect, or another doubt; inactive = no such curve, though single readings can be large; an effect the other way counts as inactive or inconclusive.

SMILES	ATXN2 expr inh	ATXN viability	HepG2 tox	TGFb SMAD3 inh	IL1B secr inh
CC(C)C1C(C#N)=C(N)Oc2n[nH]c(C(C)(C)C)c21 (stereo not drawn)	-1%	i	-19%	3%	-9
CCCCC(=O)OCC(=O)C1(O)Cc2c(O)c3c(c(O)c2C(OC2CC(NC(=O)C(F)(F)F)C(O)C(C)O2)C1)C(=O)c1c(OC)cccc1C3=O (stereo not drawn)	2.5µM*	3.5µM*	-42%	?	?
O=C(CCn1c(=O)c2cccn2c2cccnc21)NCc1cccc(Br)c1	/	/	-2%	1%	/
Cc1ccc(NC(=O)Cn2nc(C)n3cccc3c2=O)c(C)c1	/	/	0%	16%	/
CCOC(=O)NNc1ccc(N(CC)CC(C)O)nn1 (stereo not drawn)	5%	i	/	/	/
C=CC[C@@H](CC(=O)N(CCO)Cc1ccccc1)C(=O)N[C@@H](COC(=O)[C@@H](CC=C)CC(=O)OC(C)(C)C)Cc1c[nH]c2ccccc12	35µM*	20µM*	-38%	?	-62*
CCCCN1Cc2cc(C(=O)c3cc(F)ccc3O)cnc2NC1=O	-3%	i	6%	16%	-57*
COc1cc(-c2cc(C(=O)Nc3ccncc3)c3ccccc3n2)cc(OC)c1OC	5%	i	-20%	-3%	-50*
COc1cc(CN2CCC(Cc3ccccc3)CC2)cc(OC)c1OC	-12%	i	-24%	1%	-26
CN(C)CCCNS(=O)(=O)c1ccc(NC2CCCCCC2)c([N+](=O)[O-])c1	-36%	i	-171%	22µM*	-71*
COc1cc(N/C(N)=N/c2nc(C)cc(C)n2)cc(OC)c1	-18%	i	-39%	1%	0
Cc1ccc2nc(-c3ccc(C)c(NC(=O)COc4ccc(Cl)cc4)c3)oc2c1	/	/	4%	19%	/
O=C(Nc1ccc(N=Nc2ccccc2)cc1)c1ccc(Cl)cc1Cl	-1%	i	-4%	0%	-25
C=C(C)COc1ccc(-c2ncncc2-c2ccccc2OC)c(O)c1	4%	i	16%	-7%	-16
CCOC(=O)c1ccc(-n2c(O)c(/C=N/NC(=O)C3COc4ccccc4O3)c3ccccc3c2=O)cc1 (stereo not drawn)	-27%	i	-42%	8.9µM*	36
O=C(NC1CCCC1)C(c1ccncc1)N(Cc1ccco1)C(=O)c1ccc(-c2ccccc2)[nH]1 (stereo not drawn)	-3%	i	-3%	?	-105*
Cc1ccc(C(=O)N/N=C\c2ccc([N+](=O)[O-])s2)cn1	?	i	-7%	-24%	-5
Cc1cc(-c2ccccc2)nc(N/N=C/c2ccc(O)cc2)n1	20%	i	-26%	-27%	-100*
CCNc1cc2c(cc1O)CCC1C2CCC2(C)C(O)CCC12 (stereo not drawn)	1%	i	-4%	?	-101*
CCCCNC(=O)Cn1c(=O)cc(C)c2c(C)nn(-c3cccc(Cl)c3C)c21	1%	i	-9%	17%	/
CCOC(=O)C1(Cc2cccc(F)c2)CCN(Cc2cn(CC)nc2C)CC1	-18%	/	-20%	-10%	-20
COc1ccc(CCNc2ncnc3c2nnn3C)cc1	/	/	-30%	?	/
O=C(c1ccccc1Cl)N1N=C(c2ccc(Br)cc2)CC1c1nc2ccccc2[nH]1 (stereo not drawn)	-6%	?	-13%	-22%	-67*
CC(C)(C)OC(=O)N[C@@H](Cc1ccccc1)c1nnc(S(=O)(=O)Cc2cccc(F)c2)o1	?	/	-102%	11µM*	-80*
CCO[C@@H]1OC(C(=O)N2CCN(Cc3ccccc3)CC2)=C[C@H](c2ccc(C(F)(F)F)cc2)[C@H]1CCCO	0%	?	-33%	13µM*	-88*
SMILES	ATXN2 expr inh	ATXN viability	HepG2 tox	TGFb SMAD3 inh	IL1B secr inh
COc1cc(NC(=O)CSc2nc3ncccc3o2)cc(OC)c1	8%	i	-47%	-1%	/
ClC1(Cl)CC1CSc1nc2ccccc2[nH]1 (stereo not drawn)	28%	/	-17%	9%	-6
N#Cc1ccc(-c2cccs2)nc1SCC(=O)Nc1cccc(C(F)(F)F)c1	-5%	i	11µM*	?	/
COC(=O)c1sc2cccc(F)c2c1S(=O)(=O)N1CCN(c2cccc(C)c2)C(C)C1 (stereo not drawn)	5%	i	-28%	0%	/
COC(=O)[C@]12CCCCC=C1N(Cc1cccc3ccccc13)C(=O)[C@H](CC(=O)NCc1cccc(C(F)(F)F)c1)C2	?	?	/	/	-73*
O=C1c2[nH]nc(-c3ccccc3O)c2C(c2ccc(Cl)cc2)N1CCc1ccccc1 (stereo not drawn)	/	/	-91%	20µM*	/
COc1ccc(C(=O)O)cc1NC(=S)NC(=O)/C=C/c1ccc(C(C)C)cc1	-19%	i	-17%	-5%	-66*
CNc1nccc(-c2cccnc2Oc2cc(C(=O)Nc3cccc(C(F)(F)F)c3)ccc2C)n1	24µM*	/	/	/	/
CCCCOC(=O)c1ccc(NC(=O)CC2NCCNC2=O)cc1 (stereo not drawn)	13%	i	1%	0%	/
CCOC(=O)C1(Cc2ccccc2Cl)CCN(C(=O)CN2CCOC2=O)CC1	46%	i	2%	13%	14
Fc1ccc(C2c3[nH]c4ccccc4c3CCN2Cc2cccn2-c2ncccn2)cc1 (stereo not drawn)	6%	?	-8%	?	-51*
O=C(NCCN1CCC(n2c(=O)[nH]c3ccccc32)CC1)c1c(F)cccc1F	7%	i	/	/	-64*
COc1ccc(N(C(=O)c2snc(C(N)=O)c2N)C(C(=O)NCc2ccccc2)c2ccc(O)cc2)cc1 (stereo not drawn)	4%	i	-37%	11%	-21
c1cncc(-c2nc(NCc3cccs3)c3ccccc3n2)c1	1%	i	0%	8%	-7
COc1cc(NCc2ccc3nc(N)nc(N)c3c2C)cc(OC)c1OC	3.5µM*!	?	/	/	/
CCN1CCN(c2ccc(S(=O)(=O)N3CCCCC3)cc2NC(=O)COc2ccccc2)CC1	-10%	i	13%	-5%	-55*
O=C(CCl)NCCNC(=O)c1cc(OCC(F)(F)F)ccc1OCC(F)(F)F	-2%	i	-19%	-5%	-60*
O=C(CSc1nc2ccccc2c(=O)n1CCCN1CCOCC1)Nc1cccc(S(=O)(=O)N2CCCCCC2)c1	-2%	?	2%	0%	-53*
COc1ccc2oc(=O)c(C(=O)NCCc3c(C)[nH]c4c(C)cccc34)cc2c1	1%	i	-5%	2%	/
Cc1ccc(C(C(=O)NCc2ccc(F)cc2)N(Cc2ccco2)C(=O)c2snc(C(N)=O)c2N)o1 (stereo not drawn)	-8%	i	-6%	-6%	-71*
O=c1[nH]c(SCc2c(F)cccc2Cl)nc2c1CCC2	-5%	i	13%	14%	/

Source: PubChem
